Data as given in the supplement of paper PMC9942566.
± gives the standard deviation of the averaged measurements.

system: Serratia marcescens K904 PosmB-luxCDABE reporter (pMQ747); test: PosmB-lux reporter fold induction (RLU/OD600 relative to no-compound control), highest over Biolog concentrations; higher = stronger reporter activation; details: ΔrcsB mutant CMS5177; 4 h
Description: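 Serratia marcescens K904 (wild type) or its isogenic ΔrcsB mutant, carrying the Rcs-dependent PosmB-luxCDABE reporter plasmid pMQ747, was grown in LB at OD600 0.1 in Biolog Phenotype MicroArray plates PM11-20 for 4 h at 30-32°C. Each compound is present at 3-4 proprietary concentrations (not stated); per the Fig. S1 legend the value given is the highest fold over those wells. Three independent trials.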

| Structure (SMILES) | PosmB-lux reporter fold induction |
| --- | --- |
| CN[C@@H]1[C@@H](O[C@H]2O[C@H](CO)[C@@H](N)[C@H](O)[C@H]2O)OC2C[C@@H](N)[C@@H](O[C@H]3[C@H](O)[C@@H](O)[C@H](N)C[C@@H]3N)OC2[C@@H]1O (stereo not given in full) [apramycin] (Biolog plate: PM20, well positions: A5-8) | 1.48 ± 0.21 |
| CC(Oc1ccccc1)C(=O)N[C@@H]1C(=O)N2[C@@H]1SC(C)(C)[C@@H]2C(=O)O (stereo not given in full) [phenethicillin] (Biolog plate: PM19, well positions: F1-4) | 1.15 ± 0.37 |
| S=c1nc[nH]c2nc[nH]c12 [6-Mercapto-purine] (Biolog plate: PM13, well positions: C1-4) | 1.22 ± 0.54 |
| O=C(OC[C@H]1O[C@@H](OC(=O)c2cc(O)c(O)c(OC(=O)c3cc(O)c(O)c(O)c3)c2)[C@H](OC(=O)c2cc(O)c(O)c(OC(=O)c3cc(O)c(O)c(O)c3)c2)[C@@H](OC(=O)c2cc(O)c(O)c(OC(=O)c3cc(O)c(O)c(O)c3)c2)[C@@H]1OC(=O)c1cc(O)c(O)c(OC(=O)c2cc(O)c(O)c(O)c2)c1)c1cc(O)c(O)c(OC(=O)c2cc(O)c(O)c(O)c2)c1 [tannic acid] (Biolog plate: PM17, well positions: F9-12) | 0.888 ± 0.24 |
| CC1(C)S[C@@H]2[C@H](NC(=O)[C@H](N)c3ccccc3)C(=O)N2[C@H]1C(=O)O [Ampicillin] (Biolog plate: PM13, well positions: A2-4) | 1.06 ± 0.25 |
| CSCCC(N)C(=O)NO (racemic) [DL-methionine hydroxamate] (Biolog plate: PM17, well positions: F5-8) | 5.25 ± 1.3 |
| Nc1ccc(S(N)(=O)=O)cc1 [sulfanilamide] (Biolog plate: PM16, well positions: B5-8) | 1.59 ± 0.33 |
| CC[C@H]1OC(=O)[C@H](C)[C@@H](O[C@H]2C[C@@](C)(OC)[C@@H](O)[C@H](C)O2)[C@H](C)[C@@H](O[C@@H]2O[C@H](C)C[C@H](N(C)C)[C@H]2O)[C@](C)(O)C[C@@H](C)C(=O)[C@H](C)[C@@H](O)[C@]1(C)O [Erythromycin] (Biolog plate: PM11, well positions: F5-8) | 1.46 ± 0.041 |
| CC1(C)S[C@@H]2[C@H](NC(=O)Cc3ccccc3)C(=O)N2[C@H]1C(=O)O [Penicillin G] (Biolog plate: PM12, well positions: A2-4) | 1.02 ± 0.19 |
| O=C(O)CN(CCN(CC(=O)O)CC(=O)O)CC(=O)O (Biolog plate: PM15, well positions: B5-8) | 1.22 ± 0.17 |
| Nc1ccn(C2OC(CO)C(O)C2O)c(=O)n1 [Cytosine-1-beta-D-arabino-furanoside] (Biolog plate: PM13, well positions: E1-4) | 1.91 ± 0.42 |
| COc1cc(Cc2cnc(N)nc2N)cc(OC)c1OC [trimethoprim] (Biolog plate: PM16, well positions: B9-12) | 8.21 ± 3.9 |
| c1ccc(-c2nn(-c3ccccc3)[n+](-c3cccc4ccccc34)n2)cc1 [tetrazolium violet] (Biolog plate: PM20, well positions: B9-12) | 0.262 ± 0.11 |
| Cc1cc(N)c2ccccc2[n+]1CCCCCCCCCC[n+]1c(C)cc(N)c2ccccc21 [Dequalinium chloride] (Biolog plate: PM13, well positions: A5-8) | 1.05 ± 0.21 |
| [Cl-].[Cs+] [Cesium chloride] (Biolog plate: PM13, well positions: F1-4) | 1.64 ± 0.47 |
| Cc1cc(C)nc(NS(=O)(=O)c2ccc(N)cc2)n1 [Sulfamethazine] (Biolog plate: PM12, well positions: D5-8) | 1.41 ± 0.34 |
| CN[C@@H]1[C@H](O[C@H]2[C@H](O[C@H]3[C@H](O)[C@@H](O)[C@H](NC(=N)N)[C@@H](O)[C@@H]3NC(=N)N)O[C@@H](C)[C@]2(O)CO)O[C@@H](CO)[C@H](O)[C@H]1O [dihydro-streptomycin] (Biolog plate: PM19, well positions: G5-8) | 0.97 ± 0.18 |
| COc1ccc(CO)cc1OC [3,4-Dimethoxy-benzyl alcohol] (Biolog plate: PM15, well positions: F1-4) | 1.65 ± 0.64 |
| NC(=O)c1cc[n+](CC2=C(C(=O)[O-])N3C(=O)[C@@H](NC(=O)[C@@H](c4ccccc4)S(=O)(=O)O)[C@H]3SC2)cc1 [cefsulodin] (Biolog plate: PM17, well positions: H1-4) | 1.35 ± 0.096 |
| Nc1ccc(S(=O)(=O)Nc2nccs2)cc1 [Sulfathiazole] (Biolog plate: PM12, well positions: F5-8) | 1.89 ± 0.35 |

| Structure (SMILES) | PosmB-lux reporter fold induction |
| --- | --- |
| CC(=O)O[C@H]1C[C@@]2(C)[C@@H](C[C@@H](O)[C@H]3[C@@]4(C)CC[C@@H](O)[C@@H](C)[C@@H]4CC[C@@]32C)/C1=C(\CCC=C(C)C)C(=O)O [Fusidic acid] (Biolog plate: PM15, well positions: C5-8) | 1.43 ± 0.16 |
| NC(=O)N/N=C/c1ccc([N+](=O)[O-])o1 [5-Nitro-2-furaldehyde semicarbazone] (Biolog plate: PM15, well positions: E5-8) | 3.61 ± 0.9 |
| CCN(CC)CCOC(=O)c1ccc(N)cc1 [Procaine] (Biolog plate: PM15, well positions: A2-4) | 1.04 ± 0.067 |
| CC(C)c1nc2nc(N)nc(N)c2nc1C(C)C [2,4-Diamino-6,7-diisopropyl-pteridine] (Biolog plate: PM12, well positions: E1-4) | 2.91 ± 0.33 |
| CN[C@H](CC(C)C)C(=O)N[C@H]1C(=O)N[C@@H](CC(N)=O)C(=O)N[C@H]2C(=O)N[C@H]3C(=O)N[C@H](C(=O)N[C@H](C(=O)O)c4cc(O)cc(O)c4-c4cc3ccc4O)[C@H](O)c3ccc(c(Cl)c3)Oc3cc2cc(c3O[C@@H]2O[C@H](CO)[C@@H](O)[C@H](O)[C@H]2O[C@H]2C[C@](C)(N)[C@H](O)[C@H](C)O2)Oc2ccc(cc2Cl)[C@H]1O [Vancomycin] (Biolog plate: PM12, well positions: C5-8) | 1.21 ± 0.36 |
| CCn1cc(C(=O)O)c(=O)c2cc(F)c(N3CCNCC3)cc21 [norfloxacin] (Biolog plate: PM16, well positions: B1-4) | 1.91 ± 0.65 |
| CCn1nc(C(=O)O)c(=O)c2cc3c(cc21)OCO3 [cinoxacin] (Biolog plate: PM16, well positions: D9-12) | 16.4 ± 3.4 |
| N=C(NCCCCCCNC(=N)NC(=N)Nc1ccc(Cl)cc1)NC(=N)Nc1ccc(Cl)cc1 [chlorhexidine] (Biolog plate: PM19, well positions: C1-4) | 1.19 ± 0.57 |
| CO[C@@]1(NC(=O)C(C(=O)O)c2ccc(O)cc2)C(=O)N2C(C(=O)O)=C(CSc3nnnn3C)CO[C@@H]21 (stereo not given in full) [Moxalactam] (Biolog plate: PM13, well positions: H5-8) | 1.94 ± 0.81 |
| CCCCCCCCCCCC[N+](C)(C)CCOc1ccccc1 [Domiphen bromide] (Biolog plate: PM15, well positions: D5-8) | 2.39 ± 0.17 |
| COc1cc(NS(=O)(=O)c2ccc(N)cc2)ncn1 [sulfamono-methoxine] (Biolog plate: PM17, well positions: C9-12) | 1.4 ± 0.25 |
| NC[C@@H]1O[C@H](O[C@H]2[C@@H](O)[C@H](O[C@@H]3[C@@H](O)[C@H](N)C[C@H](N)[C@H]3O[C@H]3O[C@H](CN)[C@@H](O)[C@H](O)[C@H]3N)O[C@@H]2CO)[C@H](N)[C@@H](O)[C@@H]1O [Neomycin] (Biolog plate: PM11, well positions: F9-12) | 1.31 ± 0.23 |
| O=C(O)/C=C/c1ccccc1 [cinnamic acid] (Biolog plate: PM19, well positions: C9-12) | 1.17 ± 0.32 |
| NC[C@H]1O[C@H](O[C@H]2[C@H](O)[C@@H](O[C@H]3O[C@H](CO)[C@@H](O)[C@H](N)[C@H]3O)[C@H](N)C[C@@H]2N)[C@H](N)C[C@@H]1O [Tobramycin] (Biolog plate: PM12, well positions: F1-4) | 1.52 ± 0.67 |
| CO[C@H]1C[C@H](O[C@H]2[C@H](C)[C@@H](O[C@@H]3O[C@H](C)C[C@H](N(C)C)[C@H]3O)[C@@H](C)C[C@@]3(CO3)C(=O)[C@H](C)[C@@H](O)[C@@H](C)[C@@H](C)OC(=O)[C@@H]2C)O[C@@H](C)[C@@H]1O [Oleandomycin] (Biolog plate: PM15, well positions: F5-8) | 2.18 ± 0.57 |
| Oc1c(Cl)cc(Cl)c(Cl)c1Cc1c(O)c(Cl)cc(Cl)c1Cl [hexa-chlorophene] (Biolog plate: PM20, well positions: E9-12) | 0.997 ± 0.31 |
| Nc1ccc(S(=O)(=O)Nc2ccc(Cl)nn2)cc1 [sulfachloro-pyridazine] (Biolog plate: PM17, well positions: C5-8) | 1.63 ± 0.15 |
| O=c1ccc2ccc(O)cc2o1 [umbelliferone] (Biolog plate: PM19, well positions: C5-8) | 0.964 ± 0.57 |
| C/C=C/C=C/C(=O)O [sorbic acid] (Biolog plate: PM16, well positions: H9-12) | 4.84 ± 2.9 |
| [Cl][Cu][Cl] [Cupric chloride] (Biolog plate: PM13, well positions: H1-4) | 1.06 ± 0.1 |
